Measured values reported in PubChem BioAssay (NCI).
Where “and” joins values, the source holds several entries; their conditions need not be identical. Equal values may be shown once. This is part of a sample that, as a whole, favours compounds with a hit. Of some 83,000 tested, about 20% had one in any assay.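 Single-concentration screen, 48 h exposure, 96-well plates. Endpoint: percent growth. Below 10 = active.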 Calls of active or inactive are those of the source.

How the values were obtained:
Test in all cases: NCI-60 one-dose screen, 48 h (100 = growth as untreated, 0 = no growth, -100 = all killed)
[1] = tested on: T-47D breast; details: 10 µM unless noted
[2] = tested on: MDA-MB-435 melanoma; details: 10 µM unless noted
[3] = tested on: SW-620 colon; details: 10 µM unless noted
[4] = tested on: MCF7 breast
[5] = tested on: HCT-116 colon; details: 10 µM unless noted
[6] = tested on: HCC-2998 colon; details: 10 µM unless noted
[7] = tested on: KM12 colon; details: 10 µM unless noted
[8] = tested on: BT-549 breast; details: 10 µM unless noted

SMILES	growth [1]	growth [2]	growth [3]	growth ([4]; 10 µM)	growth [5]	growth [6]	growth [7]	growth [8]	growth ([4]; 20 µM)
O=C1OCc2cccc3cccc1c23	114% (inactive)	115% (inactive)	98.2% (inactive)	86.3% (inactive)	104% (inactive)	106% (inactive)	104% (inactive)		
O=C(/C=C\c1cc(Br)ccc1O)/C=C/c1cc(Br)ccc1O	6.69% (active)		-43.4% (active)	6.18% (active)	-97.8% (active)	-74.4% (active)	-71.5% (active)	-12.3% (active)	
O=C1NC(=O)/C(=C/C=C/c2ccccc2)S1	60.7% (inactive)		61.4% (inactive)	19.1% (inactive)	31.7% (inactive)	13.2% (inactive)	38% (inactive)		
CN(C)c1ccc(N=Nc2cccc3ccccc23)cc1	22.2% (inactive)		98.6% (inactive)	14.2% (inactive)	75.2% (inactive)		94.2% (inactive)	76.8% (inactive)	
Nc1ccc(SSc2ccc(N)cc2)cc1	88.7% (inactive)		95.1% (inactive)	96.5% (inactive)	95.1% (inactive)	94.8% (inactive)	86.1% (inactive)	66.6% (inactive)	
Cc1ccc(N=C=C(c2ccccc2)c2ccccc2)cc1	85.7% (inactive)		35.8% (inactive)	68.5% (inactive)	15.9% (inactive)	101% (inactive)	95% (inactive)	91.9% (inactive)	
Nc1ncnc2c1ncn2C1OC(CO)C(O)C1O (stereo not drawn)	109% (inactive) and 9.96% (active) and 90.6% (inactive)			107% (inactive) and 10.7% (inactive) and 97% (inactive)	108% (inactive) and 65% (inactive) and 90% (inactive)	105% (inactive) and 31.2% (inactive) and 107% (inactive)	116% (inactive) and 112% (inactive) and 114% (inactive)	101% (inactive) and 47.6% (inactive) and 123% (inactive)	
Oc1c(Br)cc(Cl)cc1C(c1cc(Cl)cc(Br)c1O)C(Cl)(Cl)Cl	28.9% (inactive)		17.8% (inactive)	11.1% (inactive)	4.13% (active)		13% (inactive)	28% (inactive)	
CN(C)CCOc1ccc2c(c1)C(=O)/C(=C\c1ncc([N+](=O)[O-])n1C)C2	25.4% (inactive)		-31.6% (active)	-30.7% (active)	-5.59% (active)	-86.1% (active)	-68% (active)		
C[N+](C)=c1ccc2nc3c(cc(NCCCNc4cc5oc6cc(=[N+](C)C)ccc-6nc5c5ccccc45)c4ccccc43)oc-2c1	46.2% (inactive)		-25.5% (active)	-52.4% (active)	-36.9% (active)		17.5% (inactive)	61.6% (inactive)	
CCCCCC(CCCCC)C(=O)O	100% (inactive)	123% (inactive)	110% (inactive)	100% (inactive)	109% (inactive)		109% (inactive)		
Cc1ccc2nc(C[n+]3ccc4ccccc4c3)ccc2c1	32.2% (inactive)			35.6% (inactive)	53.5% (inactive)	71.2% (inactive)	56.4% (inactive)	21.7% (inactive)	
CC1(C)CC([P+](c2ccccc2)(c2ccccc2)c2ccccc2)=NN1	6.55% (active)	28.2% (inactive)	47.6% (inactive)	5.67% (active)	16.6% (inactive)	18.1% (inactive)	21.7% (inactive)		
N[C@H](C(=O)O)[C@@H]1CC(Cl)=NO1	37.4% [20 µM] (inactive)				14.1% [20 µM] (inactive)	34.7% [20 µM] (inactive)	18.2% [20 µM] (inactive)	27.3% [20 µM] (inactive)	12.3% (inactive)
S=C(NCCNC(=S)[S][Sn]([c]1ccccc1)([c]1ccccc1)[c]1ccccc1)[S][Sn]([c]1ccccc1)([c]1ccccc1)[c]1ccccc1	-75.7% (active)			-99.8% (active)	-82.8% (active)	-82.4% (active)	-99.4% (active)	-78.8% (active)	
COc1cc(/C=C/C(C)=O)ccc1O	97.2% (inactive) and 106% (inactive)			96.8% (inactive) and 98.8% (inactive)	104% (inactive) and 103% (inactive)	102% (inactive) and 104% (inactive)	90% (inactive) and 92.7% (inactive)	104% (inactive)	
CN(C)c1ccc(C(=C2C=CC(=[N+](C)C)C=C2)c2ccc(N(C)C)cc2)cc1 (tested in a mixture with another compound)	-92.4% (active)	-57.7% (active)	-72.3% (active)	-92.3% (active)	-76% (active)	-80.3% (active)	-95.3% (active)		
